The list is not random: actives were taken first. Their share in the collection is about 9.9%.
KB-3-1 tox: kills parental KB-3-1 adenocarcinoma cells; KB-3-1 viability, CellTiter-Glo ATP luminescence, 72 h; AID 1347075; actives 1.4% (n = 400,000); Potency, µM (titrated, usually from 46.1 µM), actives largely listed as cytotoxic; also: potency is read from the fitted curve at half-maximal effect; % is scaled to controls: 0 for no effect and ±100 for the full control effect; nearly all actives have a fitted effect of over 60% in size
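72 h, 37 °C compound treatment of KB-3-1 parental cells; CellTiter-Glo added, 10 min, luminescence read. Data corrected against DMSO-only plates and normalized before curve fitting.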
MCF10A rerep: DNA re-replication induction in MCF 10a cells; MCF 10A DNA re-replication, Hoechst nuclear intensity, 48 h; Potency, µM (top dose mostly 46.1 µM), for inactives: top-dose activity, positive = re-replication, hits mostly activators; actives 2.9% (n = 350,000); AID 624296; also: potency is read from the fitted curve at half-maximal effect; % of control where 0% means no effect; nearly all actives have a fitted effect of over 50% in size
SW480 rerep: induces DNA re-replication in SW480 colon adenocarcinoma cells. SW480 DNA re-replication, Hoechst DNA content imaging, 48 h. Potency, µM (titrated, usually from 46.1 µM), without a hit: top-dose re-replication activation, hits mostly activators. actives 1.8% (n = 340,000); also: potency is read from the fitted curve at half-maximal effect; % of control where 0% means no effect; nearly all actives have a fitted effect of over 55% in size
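Per well, 250 cells were exposed to pinned compound for 48 hr. Nuclear DNA was visualised with Hoechst (40 min, 37 C) and total object intensity recorded by fluorescence scanning.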
IL1B secr inh: inhibitors of inflammasome signaling (IL-1 beta secretion); actives 4.7% (n = 360,000); activity change, % at 57.5 µM; THP-1 LPS/ATP IL-1B secretion, AlphaLISA, 16 h; stronger effect = lower value; AID 743279; in the data active = activity change below about -50%; inconclusive = mostly about -30% to -49%; also: % is scaled to controls: 0 for no effect and ±100 for the full control effect
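Secreted IL-1B measured by AlphaLISA bead assay after 16 h compound exposure of THP-1 cells; compounds (final up to 57.5 uM) added 1 h before LPS (250 ng/mL) and ATP (1.25 mM) stimulation; lower signal means less secretion.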
KB-V1 cytotox: KB-V1 MDR subline cytotoxicity; KB-V1 MDR cells viability, CellTiter-Glo, 72 h; Potency, µM (doses to about 46.1 µM), hits mostly cytotoxic; actives 3.4% (n = 400,000); also: potency is read from the fitted curve at half-maximal effect; % is scaled to controls: 0 for no effect and ±100 for the full control effect; nearly all actives have a fitted effect of over 60% in size
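Potencies derive from concentration-effect curves fitted to normalized luminescence (CellTiter-Glo) of KB-V1 cells treated for 72 h at 37 degrees C in phenol-red-free DMEM containing 10% FBS.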
* = called active by the depositor; i = inactive; u = inconclusive; x = no result given; [ ] = another dose, or the depositor's remark. Unless noted, calls follow the shape of the dose curve; as a rule, active = well fitted curve in the direction sought with a large enough effect; inconclusive = small, poorly fitted or top-dose-only effect, or another doubt; inactive = no such curve, though single readings can be large; an effect the other way counts as inactive or inconclusive.

SMILES	KB-3-1 tox	MCF10A rerep	SW480 rerep	IL1B secr inh	KB-V1 cytotox
CCn1c(SCC(=O)Nc2cccc(C)c2)nc2nc3c(cc2c1=O)COC(C)(C)C3	i	7%	-3%	-83*	u
COC(=O)[C@@H](Cc1c[nH]c2ccccc12)NC(=O)c1cc(=O)[nH]c2ccccc12	i	-7%	-4%	-99*	i
COc1cc2[nH]c3c(c2cc1OC)CCN1CCCC[C@@H]31	i	0%	7%	2	i
Cc1ccc(S(=O)(=O)C2(C(=O)NC3CCCC3)CC2)cc1	i	9%	-13%	-8	i
Cc1ccc(S(=O)(=O)N(C)C)cc1NC(=S)NC(=O)C12CC3CC(CC(C3)C1)C2	3.3µM*	16%	-4%	42	u
O=C(c1ccc(C(F)(F)F)n(Cc2ccc(Cl)cc2)c1=O)N1CCOCC1	i	3%	-21%	-4	i
COc1ccc(/C=N/NC(=O)c2cc3c(OC)ccc(OC)c3[nH]2)cc1O	2.9µM*	u	u	-27	9.2µM*
CCC(C)c1ccccc1N1CC(C(=O)N(C)CC(=O)Nc2cccc(F)c2)CC1=O (stereo unspecified)	i	-19%	u	-61*	i
CSc1nc2ccccc2cc1/C=C(\C#N)c1ccccc1	u	13µM*	u	0	u
c1ccc(C(c2nnnn2C2CCCC2)N2CCN(c3ccccc3)CC2)cc1 (stereo unspecified)	i	u	1%[9.22 µM]	-50*	u
Cc1ccc2cc(C#N)c(NCCNC(=S)NCCCN(C)C)nc2c1C	i	21µM*	u	u	i
S=c1[nH]nc(COc2ccccc2)n1/N=C/c1ccc(Cl)c(Cl)c1	i	u	-5%	24	i
Cc1ccc(-c2nnn3c2nc(NCC(C)c2ccccc2)c2ccccc23)cc1 (stereo unspecified)	i	x	x	x	i
O=C(/C=C/c1ccc([N+](=O)[O-])s1)N1CCN(c2ccccc2)CC1	i	u	27%	-12	i
CCOC(=O)C1=C(N)Oc2cc(O)ccc2C1c1ccc(C)cc1 (stereo unspecified)	i	u	9%	-72*	u
COc1cccc(/C=N/n2c(CO)nc3ccccc32)c1OC	i	u	-5%	-22	u
COc1ccc(CNc2ncnc3sccc23)cc1	u	0%	-2%	35	u
CCOc1ccc(N(C)c2ccc(/C=C3/SC(=S)NC3=O)cc2)cc1	i	4.1µM*	u	21	i
CCOC(=O)C1CCCN(CC(O)COc2ccc(OC)cc2C(C)(C)C)C1 (stereo unspecified)	i	9%	-1%	22	i
CC(=O)Nc1cccc(NS(=O)(=O)c2cc3c4c(c2)CCN4C(=O)CC3)c1	i	-2%	-6%	4	i
Cc1cc(=O)c2ccccc2[nH]1	i	-1%	2%	21	i
CC(=O)N1c2ccc(S(=O)(=O)N3CCCC(C(=O)NCc4ccccc4Cl)C3)cc2CC1C (stereo unspecified)	i	u	-9%	-55*	i
Nc1c(C(=O)Nc2ccccc2Br)sc2nc(-c3cccs3)ccc12	i	x	x	x	i
O=C(NC(=S)NC1CCCC1)c1ccccc1Br	i	2%	-696%	0	i
Oc1ccc(-c2cnc3c(Nc4cccc(OC(F)(F)C(F)F)c4)nccn23)cc1	u	x	x	19	u
SMILES	KB-3-1 tox	MCF10A rerep	SW480 rerep	IL1B secr inh	KB-V1 cytotox
Cc1ccc(NC(=O)c2ccc(Cl)c(N3C(=O)C=CC3=O)c2)cc1	u	15µM*	13µM*	-56*	u
COc1cc(C(=O)NC2CCN(C)CC2)ccc1Nc1ncc2c(n1)N(CCc1ccccc1)CCC(=O)N2C	u	9.2µM*	0.21µM*	-5	i
CS(=O)(=O)c1ccc(N)c(SSc2cc(S(C)(=O)=O)ccc2N)c1	i	3.7µM*	-4%	-95*	i
CCOC(=O)c1sc(N(Cc2ccccc2)C(=O)COC(=O)c2ccccc2O)nc1C	i	-69%	-1%	0	i
O=C(CSc1ccc(-c2cccc([N+](=O)[O-])c2)nn1)N1CCCC1	i	3%	2%	-10	u
O=C(O)C1CCCCC1C(=O)NCCc1ccc(Cl)cc1 (stereo unspecified)	i	-16%	-3%	-63*	i
